In the library only some 2.2% were active in any assay of this set; here they are far more common.
PI4K2A block: qHTS for small molecular inhibitors of PI4K2A | activity change, negative = inhibition, % at 76.9 µM | 0.13% of 420,000 active | Phosphatidylinositol 4-kinase type 2-alpha (Homo sapiens), Q9BTU6 | purified PI4K2A, ADP-Glo luminescence, 1 h; active compounds read low; in the data active means activity change below about -50%; inconclusive means mostly about -30% to -49%;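 further: -100% = wells without enzyme as full effect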
Target sequence (Q9BTU6 whole entry, looked up): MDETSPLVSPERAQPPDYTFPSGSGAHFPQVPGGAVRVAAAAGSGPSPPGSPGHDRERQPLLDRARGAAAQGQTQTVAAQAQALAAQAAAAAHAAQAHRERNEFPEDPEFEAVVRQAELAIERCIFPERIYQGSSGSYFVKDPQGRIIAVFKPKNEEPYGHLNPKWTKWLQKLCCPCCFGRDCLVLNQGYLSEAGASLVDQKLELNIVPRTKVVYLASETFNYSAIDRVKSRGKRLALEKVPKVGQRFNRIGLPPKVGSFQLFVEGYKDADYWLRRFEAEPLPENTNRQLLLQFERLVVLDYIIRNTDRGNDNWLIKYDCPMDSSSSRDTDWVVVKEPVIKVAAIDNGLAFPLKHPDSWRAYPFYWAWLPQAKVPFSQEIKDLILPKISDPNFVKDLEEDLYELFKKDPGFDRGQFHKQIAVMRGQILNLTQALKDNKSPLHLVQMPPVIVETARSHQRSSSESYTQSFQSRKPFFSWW
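Compounds are screened against recombinant PI4K2A using PI as substrate and ATP, the latter dispensed at 300 microM. Reactions run one hour at ambient temperature before ADP-Glo detection; full inhibition defined by wells lacking enzyme.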
miR-21 reporter: qHTS Assay for Modulators of miRNAs and/orActivators of miR-21 | HeLa miR-21 FLuc reporter, luciferase, 48 h | Potency, µM (doses to about 38.3 µM), for the others: at the highest dose activity change, positive = activation, actives largely listed as activators | 340,000 tested, under 10 active;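 further: % of control where 0% means no effect; miR-21 action dims this reporter so a rising signal means less miR-21 action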
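HeLa cells endogenously expressing miR-21, stably carrying CMV-driven firefly luciferase with a downstream miR-21 binding site, 2000 cells/well. Titrations up to approximately 40 uM, 48 hours; luciferase luminescence read.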
Nrf2 block: Nrf2 qHTS screen for inhibitors; 2.1% of 360,000 active; A549 ARE-Fluc reporter, luciferase luminescence, 18-24 h; Potency, µM (highest dose often 46 µM), for the others: at the highest dose activity change, negative = inhibition, actives largely listed as inhibitors; further: potency means the concentration at half of the fitted maximal effect; on the % scale 0 is the no-effect control and ±100 the full control effect; nearly all actives have a fitted effect of over 60% in size
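Quantitative HTS in A549 cells stably bearing an antioxidant response element-firefly luciferase construct. Inhibition of Nrf2-driven transcription was scored by luminescence after 18-24 h of compound exposure at 37 °C.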
Nrf2 ARE act: qHTS of Nrf2 Activators; AID 624171, 2012; AREc32 ARE-luciferase reporter (MCF7-derived line), luminescence, 24 h; 0.31% of 410,000 active; Potency, µM (titrated, usually from 46.1 µM), without a hit: top-dose activation, most hits filed as activators; further: potency means the concentration at half of the fitted maximal effect; % of control where 0% means no effect; nearly all actives have a fitted effect of over 65% in size
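Luciferase luminescence (Steady-Glo, 30 min at room temperature) served as the read-out of ARE activation in AREc32 cells treated with compounds for 24 hr at 37 deg C.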
GALK inhibitor: qHTS Assay for Inhibitors of Human Galactokinase (GALK) | P51570 | Purified GALK, Kinase-Glo residual ATP luminescence | Potency, µM (series often up to 57.5 µM), for inactives: top-dose activity change, negative = inhibition, usual class: inhibitors | 0.007% of 270,000 active; further: potency means the concentration at half of the fitted maximal effect; on the % scale 0 is the no-effect control and ±100 the full control effect
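Luminescence from leftover ATP (Ultra-Glo luciferase/luciferin) served as read-out after a 1 h room-temperature reaction of 5 nM GALK with 35 uM ATP and 100 uM galactose.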
A549 tox: Nrf2 qHTS screen for inhibitors: counterscreen for cytotoxicity. 0.16% of 390,000 active. A549 ARE-Fluc cells, CellTiter-Fluor viability, 18-24 h. AID 504648, 2011. Potency, µM (titrated, usually from 46 µM), for inactives: top-dose activity change, negative = cytotoxicity, most hits filed as inhibitors; further: potency means the concentration at half of the fitted maximal effect; on the % scale 0 is the no-effect control and ±100 the full control effect
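A549 ARE-Fluc cells in 5% FBS OPTI-MEM, 5000 cells/well, rested 2 h then exposed to compounds in concentration-response for 18-24 h at 37 °C. Viability by CellTiter-Fluor fluorescence (Ex 405/Em 525) after 30 min; luciferase luminescence (BugLite, 15 min, RT) read afterwards.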
Numbers without * were called inactive; ? = inconclusive; nt = not tested or not shown; ! = not confirmed by another sample; [ ] = dose if it differs, or a comment. Unless noted, the call rests on the fitted dose curve; in most records, active means well fitted curve in the direction sought with a large enough effect; inconclusive means small, poorly fitted or top-dose-only effect, or another doubt; inactive means no such curve, though single readings can be large; an effect the other way counts as inactive or inconclusive.

SMILES	PI4K2A block	miR-21 reporter	Nrf2 block	Nrf2 ARE act	GALK inhibitor	A549 tox
COc1ccc(C(=O)Nc2ccc(Cc3ccncc3)cc2)cc1Br	-4	-3%	18µM*	4%	4%	?
Cc1ccc(N/C=C/C(=O)c2ccccc2)cc1Br	-6	-62%	?	11µM*	0%	-12%
O=C(c1cc(C2CC2)nc2ccc(Br)cc12)N1N=C(C(F)F)CC1(O)C(F)F (stereo not drawn)	-4	25%	18µM*	-1%	0%	?
CC(C)C[C@H](NC(C)(C)C(=O)NC1CCCCC1)C(=O)NCCc1c[nH]c2ccccc12	-1	nt	nt	nt	nt	nt
Clc1ccc(C(Cn2ccnc2)OCc2ccc(Sc3ccccc3)cc2)c(Cl)c1 (stereo not drawn)	-1	nt	nt	nt	nt	nt
Cc1ccc(OC[C@@H](O)CN2CCC(C(O)(c3ccccc3)c3ccccc3)CC2)cc1	-1	nt	nt	nt	nt	nt
CC(NC(=O)COC(=O)c1c[nH]c2ccccc12)c1ccccc1 (stereo not drawn)	-2	nt	21µM*	2%	nt	-17%
Cc1ccc(NC(=O)c2ccc(Cl)c(S(=O)(=O)N3CCCCCC3)c2)nc1	-3	nt	23µM*	0%	nt	?
CC(C)CN1C(=O)[C@@]2(CC(=O)N(C)C2c2ccccc2)c2cc(-n3cc(CCc4ccccc4)nn3)ccc21 (stereo partly drawn)	-5	nt	nt	nt	nt	nt
Cc1ccc(Cn2cc(CCC(=O)NCC(C)c3ccccc3)c3ccccc32)cc1 (stereo not drawn)	4	?	18µM*	2%	nt	?
Cc1ccc(C(=O)O/N=C(\N)c2ccccn2)c(Cl)c1	-70*	?	?	-4%	14%	-14%
O=C(CSc1nnc(-c2cccs2)o1)Nc1cccc2ccccc12	-2	nt	nt	nt	nt	nt
COc1ccc2ccc3c(c2c1)N=C[C@]1(O3)N(C)c2ccccc2C1(C)C	-68*	8%	-15%	15%	-2%	-17%
COc1ccc(NC(=O)CSc2ccc3c4c(cccc24)C(=O)c2ccccc2-3)cc1	-1	-4%	10µM*	4%	1%	?
O=C(NCCO)C1(C(=O)C2CC2)CC(c2ccccc2C(F)(F)F)=NO1 (stereo not drawn)	4	nt	nt	nt	nt	nt
COc1ccc(/C=C2\CCC/C(=C\C=N\N(C)C)C2=O)cc1	2	28%	-26%	14µM*	2%	-14%
Cc1ccc(C)c(NC(=O)CN(C)C(=O)c2cccc(S(=O)(=O)N3CCN(Cc4ccccc4)CC3)c2)c1	3	18%	12µM*	2%	3%	-9%
Cc1oc(-c2ccc3c(c2)OCCO3)cc1C(=O)NCC(=O)O	-4	10%	?	-1%	-1%	2%
C[C@@H]1C[C@H]2[C@@H]3CCC4=CC(=O)C=C[C@]4(C)[C@@]3(F)[C@@H](O)C[C@]2(C)[C@@]1(O)C(=O)COP(=O)(O)O	-2	-40%	0.023µM*	-1%	-1%	-2%
CC1=C(C#N)C(c2cccnc2)C2=C(N1)c1ccccc1C2=O (stereo not drawn)	-9	-2%	7%	-1%	-2%	0%
O=C(COc1ccccc1[N+](=O)[O-])Nc1ccc(N2CCN(C(=O)c3cccs3)CC2)cc1	4	28%	5.8µM*	3%	0%	-13%
CN(C)CCNC(=O)c1ccc(-n2c(-c3ccccc3)cc3c2CCCCC3)cc1	1	29%	?	?	nt	-6%
O=C(Nc1cccc(Cl)c1)O[C@@H]1CC[C@@]23CCCN2C(=O)CCC[C@H]3C1	1	nt	nt	nt	nt	nt
CCOc1ccc(NC(=O)c2ccc(NC(=O)c3ccc(CN4CCOCC4)cc3)cc2)cc1	1	-3%	-25%	-1%	-4%	2%
COc1cccc(C2c3c(ncn(-c4cccc(Cl)c4)c3=N)Oc3ccc4ccccc4c32)c1 (stereo not drawn)	nt	nt	2%	nt	nt	5%
SMILES	PI4K2A block	miR-21 reporter	Nrf2 block	Nrf2 ARE act	GALK inhibitor	A549 tox
CN1Cc2cc(C(=O)N3CCC(C4CCNCC4)CC3)ccc2N[C@@H](CC(=O)O)C1=O	-12	nt	nt	nt	nt	nt
CC12CCC(=O)C=C1C(O)CC1C2CCC2(C)C1CCC2(O)C(=O)CO (stereo not drawn)	-5	nt	-16%	0%	nt	-4%
Cc1ccc(-c2nc3ccccc3[nH]2)cc1NC(=S)NC(=O)c1ccccc1Br	4	-13%	18µM*	2%	-3%	?
O=C(CSc1ccc(-c2cccs2)nn1)Nc1ccccc1	4	-18%	18µM*	5%	4%	0%
COc1ccccc1-c1c(C(F)(F)F)oc2cc(OC(=O)c3ccccc3[N+](=O)[O-])ccc2c1=O	-3	-11%	-28%	0%	1%	-13%
Cc1ccc(S(=O)(=O)N(C)C)cc1NC(=O)C(C)N(C)Cc1sccc1C (stereo not drawn)	0	19%	13µM*	0%	-2%	-18%
COc1cccc(C(NC(C)=O)c2ccc3cccnc3c2O)c1 (stereo not drawn)	1	25%	?	4%	nt	-1%
O=C(/C=C/c1ccco1)NCC(=O)N/N=C/c1ccccc1[N+](=O)[O-]	-5	1%	1%	11µM*	-1%	?
CCN(CC)C(=O)N1CCN(C(=O)N(CC)CC)CC1	-1	-1%	2%	-1%	1%	0%
Nc1ccc(N2CCCCC2)c2nonc12	-54*	-2%	?	21%	7%	-6%
CCc1nn2c(=O)cc(N3C(C)CNCC3C)nc2s1 (stereo not drawn)	nt	nt	12%	nt	nt	-1%
Cc1cc(C)n(CC(=O)NNC(=O)COc2ccc(F)cc2Br)n1	-3	nt	4%	0%	nt	13%
CN1CCN(CCCN2c3ccccc3Sc3ccc(Cl)cc32)CC1	-8	?	8.2µM*!	-4%	-1%	18µM*!
COC(=O)COc1ccc(-c2nccc(-c3ccc(Br)cc3)n2)cc1	-1	-2%	3%	0%	-1%	1%
CC(C)n1cnc2c(NCc3ccccc3)cc(N[C@H](C)CO)cc21	-13	nt	?	-3%	nt	23µM*
CC(=O)N1CCOc2ccc(S(=O)(=O)N3CCC(C(=O)Nc4ccc(F)cc4)CC3)cc21	-8	17%	?	0%	-4%	-3%
Cc1cc(Cl)c(S(N)(=O)=O)cc1OCC(=O)NC1CCCCC1	1	-4%	-4%	0%	-4%	3%

From PubChem BioAssay
